# According to PubChem BioAssay (NCI):
# This is part of a sample that, as a whole, favours compounds with a hit. Of some 83,000 tested, about 20% had one in any assay.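 Cells were grown in 96-well plates and exposed to the test compound at a single concentration for 48 hours; results are reported as percent growth, with values below 10 considered active.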 Values without a mark were called inactive. Activity calls are given as the source filed them.
# Key:
# Assay in all cases: NCI-60 one-dose screen, 48 h (100 = growth as untreated, 0 = no growth, -100 = all killed)
# Details in all cases: 10 µM unless noted
# EKVX NSCLC = system: EKVX NSCLC
# SN12C renal = system: SN12C renal
# UO-31 renal = system: UO-31 renal
# ACHN renal = system: ACHN renal
# CAKI-1 renal = system: CAKI-1 renal
# CCRF-CEM leukemia = system: CCRF-CEM leukemia
# MOLT-4 leukemia = system: MOLT-4 leukemia
# SR leukemia = system: SR leukemia
# OVCAR-5 ovarian = system: OVCAR-5 ovarian
# OVCAR-4 ovarian = system: OVCAR-4 ovarian
# SK-OV-3 ovarian = system: SK-OV-3 ovarian
# IGROV1 ovarian = system: IGROV1 ovarian
# OVCAR-3 ovarian = system: OVCAR-3 ovarian
# HS 578T breast = system: HS 578T breast
# NCI/ADR-RES ovarian = system: NCI/ADR-RES ovarian
# T-47D breast = system: T-47D breast
# A498 renal = system: A498 renal
# RPMI-8226 leukemia = system: RPMI-8226 leukemia
# OVCAR-8 ovarian = system: OVCAR-8 ovarian
SMILES,growth (EKVX NSCLC),growth (SN12C renal),growth (UO-31 renal),growth (ACHN renal),growth (CAKI-1 renal),growth (CCRF-CEM leukemia),growth (MOLT-4 leukemia),growth (SR leukemia),growth (OVCAR-5 ovarian),growth (OVCAR-4 ovarian),growth (SK-OV-3 ovarian),growth (IGROV1 ovarian),growth (OVCAR-3 ovarian),growth (HS 578T breast),growth (NCI/ADR-RES ovarian),growth (T-47D breast),growth (A498 renal),growth (RPMI-8226 leukemia),growth (OVCAR-8 ovarian)
C#Cc1nc(C2=C(C)/C(=N/OCc3ccccc3)CC2)cs1,19.4%,66.6%,-93.8% (active),0.823% (active),-20.1% (active),-30.2% (active),60.7%,-52.4% (active),54.6%,16.7%,-22.3% (active),-68.3% (active),74.2%,70.9%,-3.32% (active),67.5%,–,–,–
N#Cc1c(-c2ccc(F)cc2)nc2c(C#N)c(Nc3ccccc3)nn2c1N,92.8%,97.7%,90.7%,105%,–,–,102%,93.3%,98.9%,103%,117%,107%,106%,99.6%,103%,88.3%,66.3%,104%,101%
COC(=O)C1CN(S(=O)(=O)/N=C2\NC(=O)NC2=C(Cl)Cl)C1,104%,101%,88.7%,106%,101%,95.5%,104%,94.4%,116%,123%,113%,109%,116%,104%,109%,81%,–,85.2%,99.9%
COC(=O)C(C)NS(=O)(=O)/N=C1\NC(=O)NC1=C(Cl)Cl (stereo not given),104%,98.7%,81.7%,98.2%,99%,95.9%,100%,93.2%,98.8%,113%,119%,104%,117%,107%,105%,107%,–,104%,100%
C#Cc1nc(C2=C(C)C(=O)/C(=N/OC(C)=O)C2)cs1,97.5%,99%,-92.1% (active),26.3%,58.5%,80.8%,87.7%,13.4%,99.4%,89.9%,104%,-37.2% (active),111%,90.7%,1.61% (active),79.9%,–,–,78.3%
NS(=O)(=O)c1cccc(Nc2nc(SCC(=O)c3ccc(Br)cc3)nc3ccccc23)c1,64.8%,74.9%,59.6%,28%,-11.3% (active),68.6%,44%,37.1%,–,43.6%,90.1%,85.4%,–,59.6%,82.8%,31.9%,–,46.1%,39.5%
O=C(N/N=C/c1ccc([N+](=O)[O-])s1)c1[nH]c2ccc(Br)cc2c1-c1ccccc1,9.91% (active),17.5%,46.6%,12.7%,23.6%,16.1%,9.21% (active),7.33% (active),27.9%,55.9%,45.8%,24.4%,24.1%,11.6%,17.3%,59.7%,–,0.935% (active),-8.62% (active)
OC1CCN(CCCOc2c3ccccc3nc3c2oc2ccccc23)CC1,-13.7% (active),-1.2% (active),-34.4% (active),-39% (active),–,6.02% (active),3.82% (active),-3.77% (active),-8.63% (active),4.9% (active),-10.8% (active),-37.2% (active),–,8.94% (active),-17.9% (active),1.32% (active),-78.8% (active),-24% (active),-44.9% (active)
CN1CCN(Cc2ccc(NC(=O)c3cncc(C#Cc4cnc5ccc(N6CCSCC6)nn45)c3)cc2C(F)(F)F)CC1,-47.1% (active),-69.5% (active),-11.5% (active),-91.4% (active),–,–,4.9% (active),-31.9% (active),–,-13.7% (active),-19.8% (active),-9.25% (active),-59.6% (active),-24.7% (active),-11.6% (active),34.1%,-81.9% (active),-7.39% (active),-67.7% (active)
CS(=O)(=O)c1ccc(-c2nc3ccccn3c2/C=N/Nc2nc(-c3ccc(Cl)cc3)cs2)cc1,96.8%,102%,76.2%,101%,–,85.6%,82%,95.1%,104%,105%,140%,115%,–,107%,104%,78%,79.9%,–,98%
COc1ccc(-c2csc(N/N=C/c3c(-c4ccc(S(C)(=O)=O)cc4)nc4ccccn34)n2)cc1,106%,105%,87%,102%,–,94.2%,92.4%,94.5%,108%,105%,136%,115%,124%,118%,110%,87.8%,85.9%,91.4%,103%
CC(C)Sc1nc(Nc2ccc(S(N)(=O)=O)cc2)c(C#N)c(-c2ccc(F)cc2)n1,50.9%,–,–,–,–,–,49.9%,-36.9% (active),–,–,–,–,–,–,32.5%,–,–,58.1%,–
CCOC(=O)c1c(Nc2ccccc2)nn2c(N)c(C#N)c(-c3ccc(OC)cc3)nc12,69.2%,86.6%,76.7%,38.5%,–,89.3%,94.7%,–,101%,35.9%,55.9%,85.5%,–,19.4%,73.3%,61.3%,75.5%,88.7%,66.1%
COc1cc2nc(-c3ccc(C(F)(F)F)cc3)cc(OCCCNCC3CCCO3)c2cc1OC (stereo not given),61.5%,46.2%,35.9%,31.9%,–,–,14.3%,8.68% (active),40.6%,62.4%,86.2%,28.5%,65.4%,55.6%,41.4%,38%,17.9%,-13.1% (active),35.6%
